Among the test systems are HCT-15 colon; HT29 colon; SNB-75 CNS; SNB-19 CNS; U251 CNS; PC-3 prostate; SK-MEL-5 melanoma; UACC-62 melanoma; LOX IMVI melanoma; SK-MEL-28 melanoma.
Holding throughout (assay): NCI-60 one-dose screen, 48 h (100 = growth as untreated, 0 = no growth, -100 = all killed)
Holding throughout (conditions): 10 µM unless noted

This is part of a sample that, as a whole, favours compounds with a hit. Of some 83,000 tested, about 20% had one in any assay.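 Results are percent growth after 48 hours of single-concentration exposure. 100 means growth as in untreated cells, lower positive values show inhibition; negative values down to -100 show cell death.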 Values without a mark were called inactive. Activity calls are given as the source filed them. Rule for the calls: active = growth percent below 10; inactive = the rest.

As to `C=CCOc1ccc(/C(Cl)=N/N=C(\Cl)c2cc(OC)c(OC)c(OC)c2)cc1`, the growth is 67.3% in the experiment with HCT-15 colon; 53.2% in the experiment with HT29 colon; 104% with SNB-75 CNS; 80.7% in the experiment on SNB-19 CNS; 72.8% in the experiment with U251 CNS; 65.1% in the experiment with PC-3 prostate. In addition, the growth was 68.5% in the experiment with SK-MEL-5 melanoma, 64.5% with UACC-62 melanoma, 80.5% with LOX IMVI melanoma and 88.1% with SK-MEL-28 melanoma.

Turning to `Nc1ccc(S(=O)(=O)Nc2cc(I)cc(I)c2)cc1`, the growth in the experiment with HCT-15 colon was 112%; in the experiment with HT29 colon, 107%; in the experiment on SNB-75 CNS, 97.6%; in the experiment with SNB-19 CNS, 116%; in the experiment with U251 CNS, 106%; in the experiment with PC-3 prostate it was 97.2%. For the same compound, the growth in the experiment on SK-MEL-5 melanoma is 105%; in the experiment with UACC-62 melanoma, 107%; with LOX IMVI melanoma, 104%; with SK-MEL-28 melanoma, 105%.

On to `COc1ccc(-c2nnc(SCC(=O)N3CCN(c4cc5c(cc4F)c(=O)c(C(=O)O)cn5C4CC4)CC3)o2)cc1OC`, for which the growth in the experiment on HCT-15 colon was 93.6%; with HT29 colon it was 94.6%; in the experiment on SNB-75 CNS, 98.4%; in the experiment with SNB-19 CNS, 97.4%; with U251 CNS, 98.4%; in the experiment on PC-3 prostate it was 59.2%. For the same compound, the growth in the experiment on SK-MEL-5 melanoma is 99.7%; in the experiment with UACC-62 melanoma it was 97.7%; in the experiment with LOX IMVI melanoma it was 81.6%; in the experiment with SK-MEL-28 melanoma it was 95.2%.

As to `COc1cc(/C=C/C(=O)N2CCC=CC2=O)cc(OC)c1OC`, the growth with HCT-15 colon is 1.7% (active); in the experiment with HT29 colon it was 23.2%; in the experiment with SNB-75 CNS, 75.7%; with SNB-19 CNS, 72.9%; with U251 CNS it was 68.3%; in the experiment with PC-3 prostate, 79.7%. Besides, the growth was 73.8% in the experiment on SK-MEL-5 melanoma, 40.8% in the experiment with UACC-62 melanoma, 10.2% in the experiment on LOX IMVI melanoma and 56% in the experiment with SK-MEL-28 melanoma.

For the compound `O=c1c(-c2ccc3c(c2)OCO3)coc2c(CO)c(O)ccc12`, the growth in the experiment with HCT-15 colon is 12.6%; in the experiment on HT29 colon, 86.1%; in the experiment with SNB-75 CNS, -5.16% (active); in the experiment with SNB-19 CNS, 13.5%; in the experiment with U251 CNS, -92.6% (active); in the experiment on PC-3 prostate, -52.4% (active). Also, the growth in the experiment on SK-MEL-5 melanoma was 5.73% (active); in the experiment on UACC-62 melanoma, -53.1% (active); in the experiment with LOX IMVI melanoma it was -43.6% (active); in the experiment with SK-MEL-28 melanoma, 40.3%.

Take `O=C(Nc1ccc(-n2cc(-c3ccncc3)c(-c3ccc(O)c(Cl)c3)n2)cc1)Nc1cc(C(F)(F)F)cc(C(F)(F)F)c1`: the growth in the experiment with HCT-15 colon is 61.1%; in the experiment with HT29 colon it was 97.2%; in the experiment with SNB-75 CNS, 72.2%; with SNB-19 CNS, 47.6%; with U251 CNS, 37.7%; in the experiment on PC-3 prostate, 50.4%. Also, the growth is 54% in the experiment on SK-MEL-5 melanoma, 64.1% in the experiment on UACC-62 melanoma, 51.4% in the experiment on LOX IMVI melanoma and 76.8% with SK-MEL-28 melanoma.

As for `O=C(Nc1ccccc1Cl)c1c[nH]c(=O)c(-c2ccc(N3CCCOC4(CC4)C3)cc2)c1`, the growth is 78.8% in the experiment on HCT-15 colon; 70.5% in the experiment on HT29 colon; 73% in the experiment on SNB-75 CNS; 72.4% in the experiment with SNB-19 CNS; 75.9% in the experiment with U251 CNS; 57.5% with PC-3 prostate. The growth was 8.08% (active) in the experiment with SK-MEL-5 melanoma, 63.5% with UACC-62 melanoma, 46.7% in the experiment on LOX IMVI melanoma and 78.4% in the experiment with SK-MEL-28 melanoma.

With `O=C(NC(=S)Nc1ccc(Cl)cc1)c1ccccc1`, the growth with HCT-15 colon is 93.6%; in the experiment with HT29 colon, 87%; in the experiment with SNB-75 CNS, 94.9%; in the experiment on SNB-19 CNS, 105%; with U251 CNS, 96.4%; with PC-3 prostate it was 105%. Further, the growth in the experiment on SK-MEL-5 melanoma was 102%; in the experiment with UACC-62 melanoma, 85.5%; in the experiment with LOX IMVI melanoma, 106%; in the experiment on SK-MEL-28 melanoma, 96.2%.

Regarding `C[C@H]1C=C(C[C@@H](O)CCCCCCCCCC[C@@H](O)[C@H]2CCC(=O)O2)C(=O)O1`, the growth in the experiment with HCT-15 colon was 108%; in the experiment on HT29 colon it was 109%; with SNB-75 CNS, 115%; with SNB-19 CNS, 96.7%; in the experiment with U251 CNS it was 99.5%; in the experiment on PC-3 prostate it was 89.4%. Besides, the growth was 95.9% in the experiment on SK-MEL-5 melanoma, 92.2% in the experiment on UACC-62 melanoma, 90.5% in the experiment with LOX IMVI melanoma and 124% in the experiment with SK-MEL-28 melanoma.

In the case of `Cc1ccc(N(CC2=NCCN2)c2cccc(O)c2)cc1`, the growth with HCT-15 colon is 102%; with HT29 colon it was 107%; in the experiment with SNB-75 CNS, 84.9%; in the experiment on SNB-19 CNS it was 103%; in the experiment with U251 CNS, 88.8%; in the experiment with PC-3 prostate it was 92.1%. Besides, the growth in the experiment on SK-MEL-5 melanoma is 99.2%; in the experiment on UACC-62 melanoma, 105%; in the experiment on LOX IMVI melanoma, 95%; with SK-MEL-28 melanoma it was 108%.

As to `COc1ccc(-c2cc(-c3nnc(SC/C(=N\O)c4ccccc4)n3-c3ccccc3)c3ccccc3n2)cc1`, the growth in the experiment with HCT-15 colon is 107%; in the experiment with HT29 colon it was 99.5%; with SNB-75 CNS it was 100%; in the experiment with SNB-19 CNS, 105%; in the experiment on U251 CNS, 101%; in the experiment with PC-3 prostate, 93.6%. Moreover, the growth was 108% in the experiment with SK-MEL-5 melanoma, 97.6% in the experiment on UACC-62 melanoma, 95.7% in the experiment on LOX IMVI melanoma and 113% in the experiment with SK-MEL-28 melanoma.

Take `Cc1c(NC(=O)c2sc3nc4c(cc3c2N)CN(Cc2ccccc2)CC4)cccc1C(F)(F)F`: the growth is 29.3% in the experiment on HCT-15 colon; 12.2% in the experiment on HT29 colon; 45.8% in the experiment with SNB-75 CNS; 50.5% with SNB-19 CNS; 38.2% with U251 CNS; 56% in the experiment with PC-3 prostate. For the same compound, the growth was 41.9% with SK-MEL-5 melanoma, 37.2% with UACC-62 melanoma, 42.3% with LOX IMVI melanoma and 74% in the experiment on SK-MEL-28 melanoma.

On to `CCn1cc(C(=O)O)c(=O)c2cc(F)c(N3CCN(CC(=O)Nc4ccc(C(C)=O)cc4)CC3)cc21`, for which the growth with HCT-15 colon is 104%; in the experiment on HT29 colon, 100%; in the experiment on SNB-75 CNS, 87.3%; in the experiment on SNB-19 CNS it was 99%; with U251 CNS it was 99.6%; in the experiment on PC-3 prostate it was 96.4%. In addition, the growth in the experiment with SK-MEL-5 melanoma is 100%; in the experiment on UACC-62 melanoma it was 95.9%; in the experiment on LOX IMVI melanoma it was 96.1%; in the experiment with SK-MEL-28 melanoma, 105%.
